Data as given in PubChem BioAssay AID651871 (Sanford-Burnham Center for Chemical Genomics, 2012).

Tested on: HL-1
Assay: protection of cardiomyocytes from stress damage, SAR follow-up, cell-based, panel, H9c2 and HL-1, ATP luminescence, set 2 (AID 651871);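 also: cells exposed to stressor for 2 h before ATP readout; reference of the scale not given here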
Conditions: H9c2/HL-1 cardiomyocytes, 2-deoxyglucose stress, with 2-deoxyglucose, run 12, at 19.8 µM (top of the series)

Compound `COc1ccc2c(c1OC)C(=O)N1c3ccccc3C(=O)N(Cc3cccc(Cl)c3Cl)C21` (stereo unspecified) has an activity (protection/inhibition) of 51%.
